For experiment [1], the target named is Regulator of G-protein signaling 4 (Homo sapiens) + Guanine nucleotide-binding protein G(o) subunit alpha (Homo sapiens) (UniProt P49798+P09471). As to the kind of experiment: modulators of RGS–Galpha-o binding, primary screen, biochemical, multiplexed beads, flow cytometry, RGS4/7/8/16/19 (AID 1504).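 Note: fluorescently labeled Galpha-o bound to GDP with aluminium fluoride binding biotinylated RGS beads.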 Particulars: multiplexed bead flow cytometry, at 10 µM. (Flow cytometry measures light scatter and fluorescence of single cells or particles in a stream.)

Experiment [2] addresses GTPase HRas (Homo sapiens) (UniProt P01112). The experiment in a line: activated Ras mutant GTP binding inhibitors, dose response, biochemical, multiplex bead flow cytometry (AID 1341;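 active = dose-response curve with midpoint inside the tested range, moderate steepness, significant amplitude and little compound fluorescence or bead-attachment interference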;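 note: GST-tagged constitutively activated Ras mutant immobilized on beads and multiplexed with other GTPases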). The following applies: bead-based flow cytometry, Bodipy-FL-GTP binding; series mostly up to 100 µM.
Experiment [3] can be described thus: LAP4-GFP expression modulators in yeast, confirmation, cell-based, second cherry pick, flow cytometry (AID 2621;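 active = GFP signal as percent of the solvent control above about 150%, meaning raised reporter expression, limit read from the data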;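 note: ratio of well median GFP fluorescence to plate DMSO mean so 100% = DMSO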). The following applies: S. cerevisiae LAP4-GFP strain, 3 h, at 10 µM, stronger effect = higher value.
Experiment [4] is described as follows: modulators of MEP2-GFP levels in yeast, confirmation, S. cerevisiae, flow cytometry GFP, second cherry picks (AID 2622;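 active = GFP signal above 150% of the solvent control wells, that is a rise of more than half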;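 note: median channel GFP fluorescence of all gated yeast cells per well; ratio of median GFP to plate DMSO average so 100% = DMSO level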). Particulars: S. cerevisiae MEP2-GFP strain, 3 h, at 10 µM, stronger effect = higher value.
Experiment [5] can be described thus: RPL19A-GFP modulators in TOR pathway yeast, confirmation, cell-based, S. cerevisiae, flow cytometry, second cherry pick (AID 2623;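 active = under 65% GFP response relative to DMSO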;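 note: median GFP channel fluorescence per well over the all cells gate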). Particulars: S. cerevisiae RPL19A-GFP strain, 3 h, at 10 µM, stronger effect = lower value, 100% means same as DMSO wells.
Experiment [6] is described as follows: modulators of CIT2-GFP expression in yeast, confirmation, flow cytometry, second cherry pick, single plex (AID 2624;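 active = GFP response vs DMSO above about 150%, limit read from the data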;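 note: median green fluorescence per well over all gated yeast cells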). Particulars: S. cerevisiae CIT2-GFP strain, 3 h, at 10 µM, stronger effect = higher value, DMSO control wells read 100%.
The nature of experiment [7]: AGP1-GFP expression modulators, hit retest, confirmation, cell-based, flow cytometry, S. cerevisiae, cherry pick set 2 (AID 2643;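 active = over 150 percent of DMSO response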;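 note: median GFP channel fluorescence over all cells without mother daughter split; sample median GFP divided by mean DMSO control so 100% equals DMSO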). Particulars: S. cerevisiae AGP1-GFP strain, 3 h, at 10 µM, stronger effect = higher value.
Experiment [8] is described as follows: AGP1-GFP expression modulators, hit retest, confirmation, cell-based, flow cytometry, S. cerevisiae, cherry picks (AID 2273;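 active = GFP response above 150% of the DMSO level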;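 note: median GFP channel fluorescence over the whole cell population gate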). The following applies: S. cerevisiae AGP1-GFP strain, 3 h, at 10 µM.
The target in experiment [9] is Integrin beta-1 (Homo sapiens) + Integrin alpha-4 (Homo sapiens) (UniProt P13612+P05556). As to the kind of experiment: inhibition of HUTS-21 binding to VLA-4, pilot screen, VLA-4 allosteric modulator project, U937 cells, HUTS-21 mAb, flow cytometry, validation set (AID 2674;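 active = inhibition above 50%, about 3 SD of the validation set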;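 note: antibody binding induced by the VLA-4 ligand LDV present at three times its Kd; 0% = LDV ligand with antibody and no compound and 100% = antibody without LDV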). The following applies: HUTS-21 LIBS mAb binding, at 6.7 µM, stronger effect = higher value, binding induced by LDV ligand.

Experiment [10] is described as follows: superoxide lowering in aged yeast cells, pilot screen, validation compound set (AID 2706;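 active = superoxide response below 65% of plate, a cut near 3 SD across the whole screen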;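 note: yeast exposed to compound for one week at 30 degrees C before staining; 100% = mean of all compound wells on the same plate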). Particulars: S. cerevisiae aging, superoxide DHE fluorescence; at 10 µM; stronger effect = lower value.
Experiment [11] has as its target Beta-adrenergic receptor kinase 1 (Homo sapiens) (UniProt P25098). The experiment in a line: GRK2 binders displacing RNA aptamer, biochemical, validation, human GRK2, bead flow cytometry (AID 488806;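 active = aptamer binding inhibition above 30%, about 3 SD of noise from non-fluorescent compounds; inactive = inhibition at or below 30%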). The following applies: bead-bound GRK2, FAM-aptamer displacement, at 10 µM, stronger effect = higher value.
The target of experiment [12] is Beta-2 adrenergic receptor (Homo sapiens) (UniProt P07550). As to the kind of experiment: beta2AR agonists driving receptor internalization, pilot screen, cell-based, FAP fluorogen, flow cytometry, validation set (AID 504459;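 active = percent response above 42, roughly 3 SD of non-fluorescent test compounds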;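 note: agonist-driven loss of surface beta2AR via internalization measured by FAP dye flow cytometry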). Particulars: Am2.2-beta2AR cells, FAP surface receptor flow cytometry; at 10 µM; stronger effect = higher value.
Experiment [13] concerns the target AP-2 complex subunit beta (Homo sapiens) (UniProt P63010). The experiment in a line: inhibitors of arrestin peptide binding to AP2, pilot screen, biochemical, validation set, GST-AP2 beads, flow cytometry (AID 504541;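 active = inhibition above 54%, about 3 SD of non-fluorescent compounds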;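 note: AP2 carries R879A mutation and is captured from E. coli lysate; bead-bound FITC arrestin peptide fluorescence measuring arrestin peptide binding to AP2; 0% = DMSO wells and 100% = excess unlabeled arrestin peptide control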). Particulars: FITC arrestin peptide, at 10 µM, stronger effect = higher value, AP2 beta2 appendage fragment, R879A mutant.
Experiment [14] can be described thus: yeast V-ATPase proton transport modulators, S. cerevisiae, pHLuorin, HTS validation (AID 504600; in the data active = response above about 15%;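 note: plate controls were DMSO for no effect and reference compound for full effect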). Particulars: S. cerevisiae pHLuorin cytosolic pH, at 10 µM, stronger effect = higher value.
In experiment [15] the test system is anti-desmoglein-3 scFv antibody binding to human DSG3. As to the kind of experiment: inhibitors of anti-DSG3 scFv binding to DSG3, pilot screen, biochemical, validation compound set, bead-based, flow cytometry (AID 588368;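 active = binding below the plate cutoff, the plate median minus 3 SD, with a reading above zero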;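 note: signal is the median channel fluorescence of bead-bound GFP antibody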). Particulars: Protein G beads, DSG3-Fc, scFv-GFP binding, at 10 µM, stronger effect = lower value.
Experiment [16] is described as follows: inhibitors of fungal efflux pumps CDR1, CDR2, MDR1, pilot screen, validation compound set, multiplex, phenotypic (AID 588506;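 active = efflux inhibition above 0.42, the validation set average plus 4 SD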;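 note: Nile Red retained in cells so higher fluorescence means more efflux inhibition; 0 = negative control wells and 1 = enniatin B 25 µM full block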). Particulars: S. cerevisiae pump-expressing triplex, Nile Red efflux flow cytometry; at 10 µM; stronger effect = higher value; the pumps come from Candida albicans.
Experiment [17] concerns the target ATP-binding cassette sub-family B member 6 (Homo sapiens) (UniProt Q9NP58). As to the kind of experiment: ABCB6 transporter inhibitors, pilot screen, K562-ABCB6 cells, flow cytometry, validation set (AID 588550;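 active = inhibition above the screen-wide mean plus 3 SD, about 51%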;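 note: 0% = DMSO wells and 100% = benzethonium chloride 70 µM positive control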). The following applies: K562-ABCB6 porphyrin accumulation, 1 h, at 10 µM, stronger effect = higher value.
Experiment [18] in a line: promoters of myeloid differentiation in arrested cells, primary screen, cell-based, GFP/MAC1 double positive, flow cytometry, validation set (AID 588685;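 active = differentiation response of at least 50%, scaled between solvent and reference control, from cells with both markers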;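 note: compound exposure lasts four days before antibody staining and flow analysis; 0% = DMSO wells and 100% = 5 µM fulvestrant positive control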). Particulars: ER-HoxA9 marrow cells, stronger effect = higher value, normalized: vehicle 0, fulvestrant 100.

This is an account of results in PubChem BioAssay.

Unmarked numbers belong to inactive results. For some of these results: Potency and affinity values are given separately. This is one part of the list. The source made the active and inactive calls. Unless noted, the rule behind the calls is not given here.

ATP-binding cassette sub-family B member 6 (Homo sapiens), sequence (Q9NP58 whole entry, looked up): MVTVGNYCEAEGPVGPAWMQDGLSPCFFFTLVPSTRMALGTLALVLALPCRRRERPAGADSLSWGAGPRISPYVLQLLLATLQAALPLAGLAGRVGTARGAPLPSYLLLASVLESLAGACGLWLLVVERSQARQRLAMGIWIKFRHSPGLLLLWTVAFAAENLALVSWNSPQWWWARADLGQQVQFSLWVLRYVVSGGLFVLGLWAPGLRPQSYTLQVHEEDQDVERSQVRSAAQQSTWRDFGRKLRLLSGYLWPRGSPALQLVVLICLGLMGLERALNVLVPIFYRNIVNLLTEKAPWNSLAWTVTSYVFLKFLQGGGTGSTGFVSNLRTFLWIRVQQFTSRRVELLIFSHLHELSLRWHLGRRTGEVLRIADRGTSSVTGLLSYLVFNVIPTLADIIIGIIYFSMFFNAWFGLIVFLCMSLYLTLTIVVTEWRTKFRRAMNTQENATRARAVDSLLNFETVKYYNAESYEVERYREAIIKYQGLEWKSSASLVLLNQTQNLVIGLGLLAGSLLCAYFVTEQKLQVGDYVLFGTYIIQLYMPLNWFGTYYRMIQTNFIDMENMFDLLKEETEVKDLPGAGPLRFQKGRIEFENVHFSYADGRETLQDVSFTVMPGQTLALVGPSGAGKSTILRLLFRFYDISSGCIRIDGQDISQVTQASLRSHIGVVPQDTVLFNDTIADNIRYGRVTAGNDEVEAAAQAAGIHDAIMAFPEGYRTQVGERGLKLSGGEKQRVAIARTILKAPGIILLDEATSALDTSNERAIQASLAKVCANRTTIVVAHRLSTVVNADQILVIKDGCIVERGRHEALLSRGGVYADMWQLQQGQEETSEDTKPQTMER
Regulator of G-protein signaling 4 (Homo sapiens) + Guanine nucleotide-binding protein G(o) subunit alpha (Homo sapiens), sequence (P09471 whole entry, looked up): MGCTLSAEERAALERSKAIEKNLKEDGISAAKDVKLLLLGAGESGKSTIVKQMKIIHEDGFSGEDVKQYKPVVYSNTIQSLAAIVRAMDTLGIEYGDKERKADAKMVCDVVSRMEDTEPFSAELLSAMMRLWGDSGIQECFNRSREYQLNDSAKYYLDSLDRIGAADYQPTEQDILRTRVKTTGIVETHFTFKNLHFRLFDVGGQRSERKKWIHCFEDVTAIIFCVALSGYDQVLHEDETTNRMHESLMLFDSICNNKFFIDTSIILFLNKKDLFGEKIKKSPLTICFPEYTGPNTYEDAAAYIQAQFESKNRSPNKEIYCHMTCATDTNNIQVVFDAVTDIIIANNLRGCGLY
Regulator of G-protein signaling 4 (Homo sapiens) + Guanine nucleotide-binding protein G(o) subunit alpha (Homo sapiens), sequence (P49798 whole entry, looked up): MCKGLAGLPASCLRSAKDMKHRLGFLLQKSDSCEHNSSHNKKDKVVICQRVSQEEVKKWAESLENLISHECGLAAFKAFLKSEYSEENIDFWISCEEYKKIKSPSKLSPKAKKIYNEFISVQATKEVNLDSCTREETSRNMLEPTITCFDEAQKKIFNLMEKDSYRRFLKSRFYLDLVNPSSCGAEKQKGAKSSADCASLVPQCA
Beta-2 adrenergic receptor (Homo sapiens), sequence (P07550 whole entry, looked up): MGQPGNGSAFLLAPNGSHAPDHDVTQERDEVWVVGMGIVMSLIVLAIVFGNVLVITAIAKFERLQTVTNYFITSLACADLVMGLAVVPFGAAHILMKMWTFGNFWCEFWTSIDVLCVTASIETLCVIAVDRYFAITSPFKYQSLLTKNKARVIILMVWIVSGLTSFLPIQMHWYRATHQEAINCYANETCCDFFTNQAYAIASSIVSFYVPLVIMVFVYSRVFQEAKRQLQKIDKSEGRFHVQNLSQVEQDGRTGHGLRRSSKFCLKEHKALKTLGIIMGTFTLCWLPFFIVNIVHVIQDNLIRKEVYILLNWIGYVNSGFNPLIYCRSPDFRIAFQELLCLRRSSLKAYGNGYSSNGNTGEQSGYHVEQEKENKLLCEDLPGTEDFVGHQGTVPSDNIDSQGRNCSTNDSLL
AP-2 complex subunit beta (Homo sapiens), sequence (P63010 whole entry, looked up, the tested form may be a part, one chain of several): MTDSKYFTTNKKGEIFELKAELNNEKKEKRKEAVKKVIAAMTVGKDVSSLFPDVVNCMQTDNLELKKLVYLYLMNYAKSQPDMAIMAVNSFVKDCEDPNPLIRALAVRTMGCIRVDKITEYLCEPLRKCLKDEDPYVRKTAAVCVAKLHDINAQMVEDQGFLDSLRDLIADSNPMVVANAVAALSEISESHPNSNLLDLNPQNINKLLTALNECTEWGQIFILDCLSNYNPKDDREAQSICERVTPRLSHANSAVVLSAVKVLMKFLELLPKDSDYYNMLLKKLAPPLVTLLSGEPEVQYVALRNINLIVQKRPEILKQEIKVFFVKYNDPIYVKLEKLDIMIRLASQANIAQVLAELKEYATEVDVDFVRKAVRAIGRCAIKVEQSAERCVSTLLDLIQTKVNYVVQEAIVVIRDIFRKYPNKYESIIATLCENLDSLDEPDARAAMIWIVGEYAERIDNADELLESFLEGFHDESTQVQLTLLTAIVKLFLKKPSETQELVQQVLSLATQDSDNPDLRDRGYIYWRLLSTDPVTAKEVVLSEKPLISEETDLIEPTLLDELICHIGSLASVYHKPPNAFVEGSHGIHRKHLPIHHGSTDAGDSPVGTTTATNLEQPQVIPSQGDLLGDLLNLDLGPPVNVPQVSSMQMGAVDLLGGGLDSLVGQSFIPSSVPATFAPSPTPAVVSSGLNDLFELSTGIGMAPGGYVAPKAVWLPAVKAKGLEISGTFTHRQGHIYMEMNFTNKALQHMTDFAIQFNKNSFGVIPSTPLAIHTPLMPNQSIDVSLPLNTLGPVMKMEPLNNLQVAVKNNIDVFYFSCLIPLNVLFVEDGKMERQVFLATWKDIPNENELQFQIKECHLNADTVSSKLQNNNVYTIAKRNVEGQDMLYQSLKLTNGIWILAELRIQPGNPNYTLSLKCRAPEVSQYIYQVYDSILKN
Beta-adrenergic receptor kinase 1 (Homo sapiens), sequence (P25098 whole entry, looked up): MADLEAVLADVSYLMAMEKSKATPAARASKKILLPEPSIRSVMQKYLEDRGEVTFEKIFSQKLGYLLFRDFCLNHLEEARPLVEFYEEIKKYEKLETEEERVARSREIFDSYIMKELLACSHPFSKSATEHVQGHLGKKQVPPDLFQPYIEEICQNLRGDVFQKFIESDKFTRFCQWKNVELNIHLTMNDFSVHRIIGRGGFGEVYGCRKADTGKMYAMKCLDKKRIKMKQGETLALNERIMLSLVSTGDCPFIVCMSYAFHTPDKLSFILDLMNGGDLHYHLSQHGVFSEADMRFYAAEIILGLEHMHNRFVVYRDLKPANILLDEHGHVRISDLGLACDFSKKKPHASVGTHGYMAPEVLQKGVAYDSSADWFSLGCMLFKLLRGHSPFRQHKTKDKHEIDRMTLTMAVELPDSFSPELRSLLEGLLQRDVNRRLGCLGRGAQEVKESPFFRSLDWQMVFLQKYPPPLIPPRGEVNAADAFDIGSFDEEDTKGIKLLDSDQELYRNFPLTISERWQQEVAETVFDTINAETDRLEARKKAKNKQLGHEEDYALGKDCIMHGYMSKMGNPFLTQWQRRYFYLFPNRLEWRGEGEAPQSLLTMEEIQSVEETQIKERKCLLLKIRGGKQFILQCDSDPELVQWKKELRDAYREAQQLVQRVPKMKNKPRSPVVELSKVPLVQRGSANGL

Turning to `CCCn1c(C)cc(C(=O)COC(=O)c2c(C)nn(-c3ccccc3)c2C)c1C`, the RGS4–Galpha-o binding response in [1] is 76.2% (active).
The same measure, in the same setting: the value for `Cc1ccc(C)c(OCC(=O)N2CCN(C(=O)c3ccco3)CC2)c1` was 83.7% (active); that for `Cc1c(CN2CCCC(C(=O)c3cccc(Cl)c3)C2)c(=O)n(-c2ccccc2)n1C` (centres undefined) was 107% (active).
Same read-out and setting: the value for `CC(=O)c1ccc(NC(=S)NC(=O)CC(C)C)cc1` was 91.6% (active); that for `O=C(Nc1cccc(-c2nc3ccccc3[nH]2)c1)c1ccc(C(=O)Nc2cccc(-c3nc4ccccc4[nH]3)c2)cc1` was 132% (active); that for `Cc1ccc(-n2c(SCC(=O)Nc3ncc(Cl)cc3Cl)nc3ccccc32)cc1` was 86.2% (active).
The same measure, in the same setting: the value for `CCCC(=O)N=c1sc2cccc(F)c2n1C` was 58.4% (active); that for `O=c1[nH]c2ccccc2s1` was 88.6% (active).
With `C/C(=N\NS(=O)(=O)c1ccc(Br)cc1)c1cccs1`, the RGS4–Galpha-o binding response in experiment [1] was 120% (active).
On to `O=C(O)/C=C/c1cn(Cc2ccccc2)nc1-c1cccs1`, for which the molecule was classed as inactive in experiment [2].
In the case of `CC(NC(=O)COC(=O)C1CCN(S(=O)(=O)c2ccccc2C(F)(F)F)CC1)c1ccccc1` (centres undefined), the RGS4–Galpha-o binding response in [1] is 118% (active).
Regarding `CCOC(=O)CSc1nc2c(c(=O)n(Cc3ccccc3Cl)c(=O)n2C)n1C`, in experiment [1], the RGS4–Galpha-o binding response was 74.3% (active).
Consider `CCOc1cc(C(=O)N2CCc3cc(OC)c(OC)cc3C2)ccc1OC(F)F`, for which, in experiment [1], the RGS4–Galpha-o binding response was 128% (active).
Same read-out and setting: the value for `O=C(CN1CCOCC1)Nc1ccccc1` was 115% (active).
Same read-out and setting: next, `O=C(NC1CC1)c1ccc2c(c1)NC(=O)c1ccccc1S2`: 113% (active); `Oc1ccc(-c2onc3ccc(Cl)cc23)cc1`: 118% (active); `CN(C)CCNC(=O)/C(=C/c1cccc([N+](=O)[O-])c1)NC(=O)c1ccccc1`: 119% (active).
The same measure, in the same setting: next, `COc1cc(C(=O)Nc2cc(C(F)(F)F)ccc2N2CCOCC2)ccc1O`: 79.2% (active); `C/C(=C/C(=O)N1CCN(C)CC1)C(=O)O`: 109% (active); `NC(=O)Cc1ccc2sc(-c3ccccc3)nc2c1`: 94.3% (active).
As to `CCn1c(CSCc2c(Cl)cccc2Cl)n[nH]c1=S`, the RGS4–Galpha-o binding response in experiment [1] is 55.9% (active).
Same read-out and setting: next, `O=C(Nc1ccccc1)c1cc2ccccc2[nH]1`: 90.3% (active).
In the case of `COc1ccc(-c2nn(-c3ccccc3)cc2C(=O)Nc2nccs2)cc1OC`, the RGS4–Galpha-o binding response in experiment [1] was 90.3% (active).
Still for that read-out and setting: next, `CCC(=O)Nc1c(S(=O)(=O)c2ccccc2)c2nc3ccccc3nc2n1Cc1ccccc1`: 89.8% (active); `CC(C)Cc1nc(Nc2ccc(S(=O)(=O)N3CCCC3)cc2)c2nnn(Cc3ccccc3)c2n1`: 135% (active).
`CCC(=O)N1CCC(C(N)=O)(N2CCCCC2)CC1`: the RGS4–Galpha-o binding response in [1] is 133% (active). Also, the GFP response vs DMSO was 99% in [3], 102% in experiment [4], 99.8% in experiment [5] and 104% in [6]. In addition, the percent response vs DMSO in experiment [7] was 99.4%.
With `CCOc1ccc(NC(=O)CSc2nc3ccccc3c(=O)n2Cc2cccs2)cc1`, the RGS4–Galpha-o binding response in experiment [1] was 84.3% (active).
On the same count and under the same terms, next, `COc1ccc(C(=O)NNc2cc(C)nc(NNC(=O)c3ccc(OC)cc3)n2)cc1`: 79.6% (active); `COc1ccc(CCC(=O)OCC(=O)Nc2ccc(C)c(S(=O)(=O)N(C)C)c2)cc1`: 84.4% (active).
On the same count and under the same terms, the value for `CC(=O)N1CC[n+]2c(-c3ccc([N+](=O)[O-])cc3)csc21` was 57% (active); that for `Cc1cc(C)nc(/N=C2\NC(=O)CC(C(=O)O)N2c2ccc(Cl)cc2Cl)n1` (centres undefined) was 117% (active).
Take `CN(C)S(=O)(=O)Oc1ccccc1C(=O)Nc1ccccc1Cl`: in [1], the RGS4–Galpha-o binding response was 114% (active).
Still for that read-out and setting: next, `Cc1ccccc1NC(=S)N(CCCN1CCOCC1)Cc1cccs1`: 105% (active); `Cc1ccccc1CS(=O)(=O)CC1(O)CCN(C(=O)c2cccc(C(F)(F)F)c2)CC1`: 110% (active).
With `COc1cc2c(cc1OC)C(c1ccccc1)=NCC2`, the GFP response, % of DMSO in [8] was 98.3%. For the same molecule, the inhibition is 2.58% in [9], 6.17% in [13] and 6% in experiment [17]. In addition, the superoxide response (% of plate) in [10] was 93.7%. In addition, in [11], the aptamer binding inhibition was 3%. Besides, the response is 2.38% in experiment [12] and -0.17% in experiment [14]. In addition, the binding (% of control) in experiment [15] is 99%. Also, in experiment [16], the efflux inhibition (fraction of control) is 0.34. In addition, the differentiation response in experiment [18] was 1.64%.
With `Cc1ccc(OCCCCn2ccnc2C)c(C)c1`, the GFP response, % of DMSO in experiment [8] is 101%. In addition, the inhibition in experiment [9] was 30.4%; in experiment [13], -1.94%; in [17], 10%. The superoxide response (% of plate) in experiment [10] was 98.5%. For the same molecule, the aptamer binding inhibition in [11] is 3%. Besides, the response in experiment [12] is -16%; in experiment [14] it was 3.03%. For the same molecule, the binding (% of control) in [15] is 106%. Further, the efflux inhibition (fraction of control) in experiment [16] was -0.13. Also, the differentiation response in [18] was 5.85%.
In the case of `CC(C)CC(=O)Nc1ccc2oc(-c3ccncc3)nc2c1`, the GFP response, % of DMSO in [8] was 95.9%. The inhibition in [9] was 10.3%; in experiment [13] it was -5.82%; in experiment [17], 11%. Besides, the superoxide response (% of plate) in [10] was 102%. In addition, the aptamer binding inhibition in experiment [11] is 5%. Also, the response in [12] is -11.1%; in [14] it was -0.11%. Besides, the binding (% of control) in experiment [15] was 105%. Moreover, the efflux inhibition (fraction of control) in [16] is -0.02. The differentiation response in experiment [18] was -2.46%.
Regarding `CN/C(=C/[N+](=O)[O-])NCCSCc1ccc(CN(C)C)o1`, the GFP response, % of DMSO in experiment [8] was 99.3%. Besides, the inhibition was -0.33% in experiment [9], -0.41% in experiment [13] and 14% in experiment [17]. In addition, the superoxide response (% of plate) in [10] is 89.5%. The aptamer binding inhibition in experiment [11] was -20%. Further, the figures for the response in experiment [12] and in experiment [14] were 2.38% and -2.01%, respectively. Further, the binding (% of control) in experiment [15] was 104%. In experiment [16], the efflux inhibition (fraction of control) is -0.42. In addition, the differentiation response in experiment [18] was -3.28%.
With `c1cnc2c(c1)ccc1cccnc12`, in experiment [8], the GFP response, % of DMSO was 102%. Also, the inhibition in experiment [9] was 19.3%; in experiment [13], 10.3%; in experiment [17], 4%. For the same molecule, in experiment [10], the superoxide response (% of plate) was 77.1%. Also, the aptamer binding inhibition in [11] is 8%. The response in experiment [12] is -45.4%; in experiment [14] it was 9.34%. In addition, the binding (% of control) in experiment [15] is 105%. In addition, in experiment [16], the efflux inhibition (fraction of control) was -0.13. In addition, the differentiation response in [18] was -0.06%.

What is called inhibition is the change of the read-out against control, counted positive when it falls.
